From publication PMC5540273 (PLoS ONE, 2017) come the findings set out here.
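Further: KINOMEscan kinase panel screen.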

The subject of this assay is EPHB6. To be noted: concentration: 1 μM, replicates: in singlicate; n = 1.
Turning to `Cc1ccc(C(=O)Nc2ccc(Nc3ccnc4cc(-c5nccs5)ccc34)cc2O)cc1.Cl` [GW494702], the “%Inh” value came out at 50%. The result for `CC(C)c1nc(-c2cccc(NS(=O)(=O)c3c(F)cccc3F)c2F)c(-c2ccnc(Nc3ccc(N4CCOCC4)nc3)n2)s1` [GSK2008607] reads 99%; that for `Cl.c1ccc(-c2ccc3c(Nc4ccc5[nH]ccc5c4)ccnc3c2)nc1` [GW440138], 79%; that for `Nc1ncc(-c2cccnc2)c2scc(-c3ccc4c(c3)CCN4C(=O)Cc3ccccc3)c12` [GSK683281], 98.1%. Turning to `COc1cc(Nc2nccc(-c3c(-c4cccc(NC(=O)c5c(F)cccc5F)c4)nn4ccccc34)n2)cc(OC)c1OC` [GSK323521], the “%Inh” value is listed as 71%. The result for `CCc1ccc(-c2ccc3c(c2)-c2c(cnn2C)S(=O)(=O)N3C)cc1` reads 25%. The result for `COC(=O)Nc1nc2cc(Oc3ccc(NC(=O)Nc4cc(C(F)(F)F)ccc4F)cn3)ccc2[nH]1.Cl.Cl` [GW681170] reads 86%; that for `Cc1occc1-c1ncc(OC[C@@H](N)Cc2c[nH]c3ccccc23)cc1-c1ccc2[nH]nc(C)c2c1.O=C(O)C(F)(F)F` [GSK682037], 0%; that for `O=C(Nc1cccc(Oc2ccc3nc(NC(=O)C4CC4)cn3n2)c1)c1ccccc1C(F)(F)F`, 31%.

Consider `CSc1cccc2c(-c3ccncn3)c(-c3ccc(F)cc3)nn12` [GW514786], for which the “%Inh” value is recorded as 20%. The result for `COc1cc(Nc2ncc3c(C)nc(-c4cc5ccccc5[nH]4)n3n2)cc(OC)c1OC` [GW869516] reads 0%.
